Results filed as inconclusive are left out. Where a call stands in place of a potency, no number is given. Unmarked numbers belong to inactive results. The source made the active and inactive calls. Calls come from the whole dose curve; as a rule, active = well fitted curve in the direction sought with a large enough effect; inconclusive = small, poorly fitted or top-dose-only effect, or another doubt; inactive = no such curve, though single readings can be large; an effect the other way counts as inactive or inconclusive.
Molecular target: Cytochrome P450 2C19 (Homo sapiens) (UniProt P33261)
Sequence (P33261 whole entry, looked up): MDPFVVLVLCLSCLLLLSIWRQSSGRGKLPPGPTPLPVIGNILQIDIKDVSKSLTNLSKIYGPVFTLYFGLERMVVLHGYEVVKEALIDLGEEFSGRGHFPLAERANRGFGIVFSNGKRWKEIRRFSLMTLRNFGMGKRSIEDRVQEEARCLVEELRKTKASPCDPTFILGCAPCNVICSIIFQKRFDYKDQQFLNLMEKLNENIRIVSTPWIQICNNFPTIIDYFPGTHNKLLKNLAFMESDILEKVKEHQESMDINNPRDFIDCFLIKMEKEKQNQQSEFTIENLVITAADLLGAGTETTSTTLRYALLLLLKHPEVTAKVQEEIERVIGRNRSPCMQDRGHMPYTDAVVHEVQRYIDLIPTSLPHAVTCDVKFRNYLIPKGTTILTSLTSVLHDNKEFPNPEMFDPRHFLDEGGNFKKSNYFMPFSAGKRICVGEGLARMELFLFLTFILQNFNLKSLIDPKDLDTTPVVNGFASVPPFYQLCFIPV
Test: qHTS for inhibitors of CYP2C19 against the NCATS DSHEA and TCM libraries (AID 1919974);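 note: luminescence from luciferin released by CYP2C19 oxidation of a pro-luciferin substrate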; note: potency is the fitted concentration of half-maximal effect
Settings: CYP2C19 enzyme inhibition, luminescence qHTS; series mostly up to 34.1 µM
Method in brief: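 Isoform-specific enzyme and substrate levels; enzyme-free wells as background. Reaction: 1x NADPH regenerating system, 30-45 min, room temperature, shielded from light; luminescent detection reagent added, 30 min.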
With O=C(/C=C/c1ccc(O)c(O)c1)O[C@@H]1CC(C(=O)O)=C[C@@H](O)[C@H]1O the Potency was “inactive”.
For CC(C)=CCCC(C)(OC1OC(COC2OC(CO)C(O)C2O)C(O)C(O)C1O)C1CCC2(C)C1C(O)CC1C3(C)CCC(OC4OC(CO)C(O)C(O)C4OC4OC(CO)C(O)C(O)C4O)C(C)(C)C3CCC12C (stereo not given), the Potency was “inactive”.
For CC[C@H](CC[C@@H](C)[C@H]1CCC2C3CCC4C[C@@H](O)CC[C@]4(C)C3CC[C@@]21C)C(C)C (stereo not given in full), the Potency was “inactive”.
In the case of O=C(O)CC(O)(C(=O)O)C(O)C(=O)O (stereo not given), the Potency was “inactive”.
In the case of CCCCCC(=O)CC, the Potency was “inactive”.
In the case of C=C1CC[C@H](O)C/C1=C\C=C1/CCC[C@]2(C)[C@@H]([C@H](C)CC[C@H](C)C(C)C)CC[C@@H]12, the Potency was 22.4 µM (active).
In the case of CC1(C)C2CCC1(C)C(O)C2 (stereo not given), the Potency was “inactive”.
For O[C@@H]1[C@@H](O)[C@H](OC/C=C/c2ccccc2)O[C@H](CO[C@@H]2OC[C@H](O)[C@H](O)[C@H]2O)[C@H]1O, the Potency was “inactive”.
For CC(=O)O[C@H]1[C@H](O[C@H]2CC[C@]34C[C@]35CC[C@]3(C)[C@@H]([C@@]6(C)CC[C@@H](C(C)(C)O)O6)[C@@H](O)C[C@@]3(C)[C@@H]5C[C@H](O[C@@H]3O[C@H](CO)[C@@H](O)[C@H](O)[C@H]3O)[C@H]4C2(C)C)OC[C@@H](O)[C@@H]1O, the Potency was “inactive”.
In the case of OCC1=C[C@@H](O)[C@@H]2C=CO[C@@H](OC3O[C@H](CO)[C@@H](O)[C@H](O)[C@H]3O)[C@H]12 (stereo not given in full), the Potency was “inactive”.
With CCCCCCCCCC=O the Potency was “inactive”.
For CC(=O)OC1CC2CCC1(C)C2(C)C (stereo not given), the Potency was “inactive”.
For CC(C)=CCCC(C)=CCCC(C)=CCCC=C(C)CCC=C(C)CCC=C(C)C, the Potency was “inactive”.
In the case of CCCCCCCCCCCCCCCCCCCCCCCCCCCCCCO, the activity change, negative = inhibition was 9.51% [at 4.27 µM].
For CC(C)c1ccc(C=O)cc1, the Potency was “inactive”.
For O=Cc1ccccc1O, the Potency was “inactive”.
CC/C=C\C/C=C\C/C=C\C/C=C\CCCCC(=O)O showed an activity change, negative = inhibition of 43.3% [at 4.27 µM].
With C=C1C[C@@]23CC[C@H]4[C@@](C)(CCC[C@@]4(C)C(=O)O[C@@H]4O[C@H](CO)[C@@H](O)[C@H](O)[C@H]4O)[C@@H]2CC[C@]1(O[C@@H]1O[C@H](CO)[C@@H](O)[C@H](O[C@@H]2O[C@H](CO)[C@@H](O)[C@H](O)[C@H]2O)[C@H]1O[C@@H]1O[C@@H](C)[C@H](O)[C@@H](O)[C@H]1O)C3 the Potency was “inactive”.
In the case of C=C1C[C@]23CC[C@H]4[C@@](C)(CCC[C@@]4(C)C(=O)O)[C@@H]2CC[C@@]1(O[C@@H]1O[C@H](CO)[C@@H](O)[C@H](O)[C@H]1O[C@@H]1O[C@H](CO)[C@@H](O)[C@H](O)[C@H]1O)C3, the Potency was “inactive”.
In the case of Cc1ccc(C(C)C)cc1, the Potency was “inactive”.
In the case of Cc1ncc(COP(=O)(O)O)c(C)c1O, the Potency was 7.08 µM (active).
For OCCc1ccc(O)cc1, the Potency was “inactive”.
With CN(CC(=O)O)C(=N)N the Potency was “inactive”.
In the case of COc1ccc(C(=O)O)cc1, the Potency was “inactive”.
In the case of CC(C)(O)[C@@H]1CC[C@](C)([C@@H]2[C@H](O)C[C@]3(C)C4C[C@@H](O[C@H]5O[C@@H](CO)[C@H](O)[C@@H](O)[C@@H]5O)C5C(C)(C)[C@H](O[C@H]6OC[C@H](O)[C@@H](O)[C@@H]6O)CC[C@]56CC46CC[C@@]23C)O1 (stereo not given in full), the Potency was “inactive”.
With C=CC(=C)CCC=C(C)C the Potency was “inactive”.
For CC1=CCC(O)(C(C)C)CC1 (stereo not given), the Potency was “inactive”.
With CCCCCC/C=C\CCCCCCCC(=O)O the Potency was “inactive”.
With CC(C)=CCC[C@](C)(O[C@@H]1O[C@H](CO)[C@@H](O)[C@H](O)[C@H]1O)[C@H]1CC[C@]2(C)[C@@H]1[C@H](O)C[C@@H]1[C@@]3(C)CC[C@H](O)C(C)(C)[C@@H]3[C@@H](O[C@@H]3O[C@H](CO)[C@@H](O)[C@H](O)[C@H]3O[C@@H]3O[C@@H](C)[C@H](O)[C@@H](O)[C@H]3O)C[C@]12C the Potency was “inactive”.
For C[C@@H]1O[C@@H](OC[C@H]2OC(Oc3c(-c4ccc(O)c(O)c4)oc4cc(O)cc(O)c4c3=O)[C@H](O)[C@@H](O)[C@@H]2O)[C@H](O)[C@H](O)[C@H]1O (stereo not given in full), the Potency was “inactive”.

Tested on: not listed separately
Test: KB-3-1 P-gp reporter qHTS against the NCATS DSHEA and TCM libraries (AID 1919975)
Settings: KB-3-1 parental cells, CellTiter-Glo luminescence viability, 72 h; series mostly up to 26.1 µM
Method in brief: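 72 h exposure of KB-3-1 cells (DMEM, 10% FBS) to DSHEA/TCM samples, concentration-response; cell viability measured as CellTiter-Glo luminescence after 30 min at room temperature.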
For O=C(/C=C/c1ccc(O)c(O)c1)O[C@@H]1CC(C(=O)O)=C[C@@H](O)[C@H]1O, the outcome was “inactive”.
For CC(C)=CCCC(C)(OC1OC(COC2OC(CO)C(O)C2O)C(O)C(O)C1O)C1CCC2(C)C1C(O)CC1C3(C)CCC(OC4OC(CO)C(O)C(O)C4OC4OC(CO)C(O)C(O)C4O)C(C)(C)C3CCC12C (stereo not given), the outcome was “inactive”.
In the case of CC[C@H](CC[C@@H](C)[C@H]1CCC2C3CCC4C[C@@H](O)CC[C@]4(C)C3CC[C@@]21C)C(C)C (stereo not given in full), the outcome was “inactive”.
With O=C(O)CC(O)(C(=O)O)C(O)C(=O)O (stereo not given) the outcome was “inactive”.
In the case of CCCCCC(=O)CC, the outcome was “inactive”.
With C=C1CC[C@H](O)C/C1=C\C=C1/CCC[C@]2(C)[C@@H]([C@H](C)CC[C@H](C)C(C)C)CC[C@@H]12 the outcome was “inactive”.
For CC1(C)C2CCC1(C)C(O)C2 (stereo not given), the outcome was “inactive”.
With O[C@@H]1[C@@H](O)[C@H](OC/C=C/c2ccccc2)O[C@H](CO[C@@H]2OC[C@H](O)[C@H](O)[C@H]2O)[C@H]1O the outcome was “inactive”.
In the case of CC(=O)O[C@H]1[C@H](O[C@H]2CC[C@]34C[C@]35CC[C@]3(C)[C@@H]([C@@]6(C)CC[C@@H](C(C)(C)O)O6)[C@@H](O)C[C@@]3(C)[C@@H]5C[C@H](O[C@@H]3O[C@H](CO)[C@@H](O)[C@H](O)[C@H]3O)[C@H]4C2(C)C)OC[C@@H](O)[C@@H]1O, the outcome was “inactive”.
For OCC1=C[C@@H](O)[C@@H]2C=CO[C@@H](OC3O[C@H](CO)[C@@H](O)[C@H](O)[C@H]3O)[C@H]12 (stereo not given in full), the outcome was “inactive”.
With CCCCCCCCCC=O the outcome was “inactive”.
For CC(=O)OC1CC2CCC1(C)C2(C)C (stereo not given), the outcome was “inactive”.
In the case of CC(C)=CCCC(C)=CCCC(C)=CCCC=C(C)CCC=C(C)CCC=C(C)C, the outcome was “inactive”.
With CCCCCCCCCCCCCCCCCCCCCCCCCCCCCCO the activity change, negative = inhibition was -11% [at 3.26 µM].
With CC(C)c1ccc(C=O)cc1 the outcome was “inactive”.
In the case of O=Cc1ccccc1O, the outcome was “inactive”.
For CC/C=C\C/C=C\C/C=C\C/C=C\CCCCC(=O)O, the activity change, negative = inhibition was -9.13% [at 3.26 µM].
In the case of C=C1C[C@@]23CC[C@H]4[C@@](C)(CCC[C@@]4(C)C(=O)O[C@@H]4O[C@H](CO)[C@@H](O)[C@H](O)[C@H]4O)[C@@H]2CC[C@]1(O[C@@H]1O[C@H](CO)[C@@H](O)[C@H](O[C@@H]2O[C@H](CO)[C@@H](O)[C@H](O)[C@H]2O)[C@H]1O[C@@H]1O[C@@H](C)[C@H](O)[C@@H](O)[C@H]1O)C3, the outcome was “inactive”.
With C=C1C[C@]23CC[C@H]4[C@@](C)(CCC[C@@]4(C)C(=O)O)[C@@H]2CC[C@@]1(O[C@@H]1O[C@H](CO)[C@@H](O)[C@H](O)[C@H]1O[C@@H]1O[C@H](CO)[C@@H](O)[C@H](O)[C@H]1O)C3 the outcome was “inactive”.
In the case of Cc1ccc(C(C)C)cc1, the outcome was “inactive”.
For Cc1ncc(COP(=O)(O)O)c(C)c1O, the outcome was “inactive”.
For OCCc1ccc(O)cc1, the outcome was “inactive”.
With CN(CC(=O)O)C(=N)N the outcome was “inactive”.
For COc1ccc(C(=O)O)cc1, the outcome was “inactive”.
In the case of CC(C)(O)[C@@H]1CC[C@](C)([C@@H]2[C@H](O)C[C@]3(C)C4C[C@@H](O[C@H]5O[C@@H](CO)[C@H](O)[C@@H](O)[C@@H]5O)C5C(C)(C)[C@H](O[C@H]6OC[C@H](O)[C@@H](O)[C@@H]6O)CC[C@]56CC46CC[C@@]23C)O1 (stereo not given in full), the outcome was “inactive”.
In the case of C=CC(=C)CCC=C(C)C, the outcome was “inactive”.
In the case of CC1=CCC(O)(C(C)C)CC1 (stereo not given), the outcome was “inactive”.
For CCCCCC/C=C\CCCCCCCC(=O)O, the outcome was “inactive”.
In the case of CC(C)=CCC[C@](C)(O[C@@H]1O[C@H](CO)[C@@H](O)[C@H](O)[C@H]1O)[C@H]1CC[C@]2(C)[C@@H]1[C@H](O)C[C@@H]1[C@@]3(C)CC[C@H](O)C(C)(C)[C@@H]3[C@@H](O[C@@H]3O[C@H](CO)[C@@H](O)[C@H](O)[C@H]3O[C@@H]3O[C@@H](C)[C@H](O)[C@@H](O)[C@H]3O)C[C@]12C, the outcome was “inactive”.
With C[C@@H]1O[C@@H](OC[C@H]2OC(Oc3c(-c4ccc(O)c(O)c4)oc4cc(O)cc(O)c4c3=O)[C@H](O)[C@@H](O)[C@@H]2O)[C@H](O)[C@H](O)[C@H]1O (stereo not given in full) the outcome was “inactive”.

From PubChem BioAssay (NCATS)
